# High-throughput results as filed in PubChem.
# Sampled rows, rich in hits. Any-hit rate of the full collection: about 0.82%.
# RTF Ca sens inh: cardiac RTF calcium sensitivity inhibitors, primary screen, biochemical, IANBD-TnC fluorescence, EC70 calcium | Troponin I, cardiac muscle (Homo sapiens) + Troponin T, cardiac muscle (Homo sapiens) + … | IANBD-labeled cardiac RTF, Ca2+ fluorescence | inhibition, % at 7.15 µM | 340,000 compounds, 0.12% hits;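 active = inhibition above the mean inhibition of all tested compounds plus 3 SD, cut at about 17% in these data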;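 also: assay run at fixed EC70 calcium of 1.6 mM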
# eLon inh: inhibitors of E. coli Lon protease, primary screen, biochemical, fluorescence polarization. AID 602123, 2011. 360,000 compounds, 0.42% hits. purified E. coli Lon protease. P0A9M0. inhibition, % at 7.94 µM; in the data active = inhibition above about 13%, passing the limit was not always enough;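 also: 0% = enzyme with probe and DMSO and 100% = no enzyme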
# C-LANA FP: inhibitors of KSHV C-LANA binding to DNA, primary screen, biochemical, fluorescence polarization, FAM-LBS DNA, MBP-C-LANA, single point; Kaposi's sarcoma herpesvirus LANA C-terminal domain (residues 932-1162) DNA binding; inhibition, % at 9 µM; 340,000 compounds, 0.078% hits; AID 504423, 2011;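 active = highest replicate inhibition at or above 60% at 9 µM, even if other replicates fall short; inactive = all replicates below 60% inhibition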;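 also: 0% = neutral control wells and 100% = 4 µM acridine orange control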
# RTF Ca sens act: cardiac RTF calcium sensitivity activators, primary screen, biochemical, IANBD-TnC fluorescence, EC20 calcium | activation, % at 7.2 µM | Troponin I, cardiac muscle (Homo sapiens) + Troponin T, cardiac muscle (Homo sapiens) + … | IANBD-labeled TnC RTF fluorescence at EC20 calcium; 0% EC20 calcium, 100% full calcium | 340,000 compounds, 0.24% hits;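 active = activation above the mean over all tested compounds plus 3 SD, cut at about 30% in these data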;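 also: rise in fluorescence read as greater calcium sensitivity of cardiac thin filaments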
# Keap1 Nrf2 FP: Keap1-Nrf2 protein-protein interaction inhibitors, primary screen, biochemical, fluorescence polarization, single point. Kelch-like ECH-associated protein 1 (Homo sapiens), Q14145. 340,000 compounds, 0.15% hits. Keap1 Kelch-Nrf2 peptide fluorescence polarization, 1536-well. inhibition, % at 9.4 µM; in the data active = inhibition above about 12%;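 also: human Keap1 Kelch domain with fluorescein labeled Nrf2 9mer peptide probe; 0% = neutral control wells and 100% = peptide positive control; higher means more block of Keap1 binding to Nrf2 peptide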
# * marks the source's active call; other numbers are inactive results; i = inactive; x = not tested or not shown; + = active, no number.
SMILES,RTF Ca sens inh,eLon inh,C-LANA FP,RTF Ca sens act,Keap1 Nrf2 FP
COc1ccc(-n2c(O)c(/C=N/NS(=O)(=O)c3cc(C)ccc3C)c3ccccc3c2=O)cc1OC,-70,-449,-6,114*,-117
C=C(C)[C@@H]1C2=CC(C(=O)OC)=C(C[C@H](C(=C)C)[C@H]3O[C@H]3C3=C[C@H]1OC3=O)O2,x,0,x,x,x
CCOC(=O)CC(=O)CSc1nc(-c2ccc3c(c2)OCO3)cc(C(F)(F)F)c1C#N,-12,-28,7,40*,1
O=C(NNC(=O)c1cccc(S(=O)(=O)N2CCCCC2)c1)c1ccccc1,0,-5,0,2,0
CCN(CC)c1ccc(-c2sc(Nc3ccccc3)n[n+]2-c2ccc(F)cc2)cc1,-25,-176,5,31*,-16
O=S(=O)(O)c1cc(O)c2c(O)c(N=Nc3cc(Cl)ccc3O)c(S(=O)(=O)O)cc2c1,27*,45*,50,-11,0
N#Cc1cc(Cl)c(N2CCOCC2)cc1C#N,-9,-6,0,5,-3
CC1(c2nnnn2Cc2ccccc2)CCC(=O)N1c1ccc(N2CCOCC2)cc1 (stereo not given),x,-14,x,x,x
COc1cc(/C=C/c2sc3ccccc3[n+]2CCCS(=O)(=O)[O-])ccc1O,-85,-166,-33,68*,-122
CN1CCN(C2=CC3=CC(=C(C#N)C#N)CCC3CC2)CC1 (stereo not given),i,i,-71,+,-465
N#Cc1ccc(NC(=S)N2CCC3CC2c2cc(-c4ccc5c(c4)OCO5)ccc23)cc1 (stereo not given),x,-1,x,x,x
OCc1cccc(-c2csc(C(O)c3ccco3)n2)c1 (stereo not given),x,-4,x,x,x
COc1ccc(N/C=C2\C(=O)CCc3c2oc2cc(Cl)c(O)c(Cl)c32)cc1,-28,-5,3,100*,-2
Cc1ccc(NC(=O)C2(C)CCN2C(=O)C2CCCCC2)cc1C (stereo not given),x,-3,x,x,x
COc1cccc(C(O)c2nc(-c3ccc(N(C)C)cc3)cs2)c1 (stereo not given),x,-6,x,x,x
O=[N+]([O-])c1ccc(Sc2cccc[n+]2[O-])c2nonc12,-6,-34,19,6,20*
COc1ccc(C(=O)NCC(=O)N=Nc2c(O)n(Cc3ccccc3)c3ccccc23)cc1OC,-8,-2,2,-2,0
COc1ccc(C(=O)/C=C/c2ccc(N(C)C)cc2)c(OC)c1,-133,-406,-8,81*,-60
O=C(c1ccc(=O)oc1)N1CCCc2ccccc21,12,-6,79*,-7,-1
CC(NC(=O)COC(=O)c1ccc([N+](=O)[O-])o1)c1ccccc1 (stereo not given),0,-7,108*,4,0
COc1ccc(C(=O)c2sc3nc(C)cc(-c4cccs4)c3c2N)cc1,-47,-74,4,68*,-2
COc1cc(/C=C2\CCC(C)C3=C(c4cc(OC)c(OC)c(OC)c4)C(C#N)=C(N)OC32)cc(OC)c1OC (stereo not given),-57,-153,1,40*,-11
NC(Cc1ccc(Cl)cc1)c1csc(Nc2ccc(-c3ccccc3)nn2)n1 (stereo not given),x,-5,x,x,x
O=C(Cc1ccccc1)Nn1c(O)c(/C=C2\C=Nc3ccccc32)sc1=S,-76,-252,1,58*,4
Cc1c(C=O)c2ccccn2c1C(=O)c1ccccc1Cl,1,1,-3,-2,-4
SMILES,RTF Ca sens inh,eLon inh,C-LANA FP,RTF Ca sens act,Keap1 Nrf2 FP
CCCCC(=O)N(C)c1c(C)nc2ccc(C(=O)N3CCN(c4ccccc4)CC3)cn12,x,-8,x,x,x
c1cc2c3c(cccc3c1)C(N1CCCCCC1)=N2,-3,5,1,-2,-6
CN(C)c1ccc(/C=C(\C#N)C(=O)Nc2nc3c(s2)CCN(Cc2ccccc2)C3)cc1,-67,i,-1,83*,2
COc1cc(C2C3CN(C)CC=C3C(C#N)=C(N)C2(C#N)C#N)ccc1OC(C)C (stereo not given),-27,9,33,42*,2
N#C/C(=C\c1ccc(-c2ccc(C(=O)O)cc2)o1)c1nc2ccccc2[nH]1,-86,-92,-6,54*,-8
CCc1nc2c(OCCC3CCCCC3)cccn2c1N(C)C(=O)c1cccs1,x,-5,x,x,x
